From PubChem BioAssay
Active and inactive are the calls of the source.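 How the source made its calls, unless noted: active means inhibition above 20% together with a positive visual image hit; inconclusive means visual image hit but inhibition not above 20%; inactive means no visual image hit.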

Columns and labels:
[1] = inhibitors of TNFa-induced NFkB p65 translocation, primary screen, imaging, HUVEC, MLSMR starter and 10KST1 sets (AID 438); settings: HUVEC TNFa-induced p65 nuclear translocation; cell count: measured here: nuclei count (cytotoxicity indicator), at 2.08 µM; inhibition: at 2 µM, stronger effect = higher value, 0% TNFa-plus-vehicle, 100% no-TNFa wells;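 further: compound added about 3h40 before a 20 min TNFalpha stimulation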;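 on inhibition: signal is the nuclear over cytoplasmic p65 intensity ratio per well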
[2] = reduction of polyQ htt aggregates in cells – imaging, exon1htt(103Q)mCFP cells, high-content imaging, primary screen (AID 483;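 active means visual image review flags a hit and inhibition of aggregation exceeds 20%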;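 further: compound exposure lasted 3 days before fixation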;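 on nuclei count: percent of the per-plate median nuclei count of sample wells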); settings: exon1htt(103Q)mCFP cell line, aggregate imaging, at 2 µM; inhibition of aggregation: stronger effect = higher value; nuclei count: measured here: cell count, toxicity
[3] = endothelial E-selectin expression blockers – imaging, HUVEC, immunofluorescence, MLSMR starter and 10KST1 sets, primary screen (AID 487;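 active means visually confirmed hit in the image check and inhibition above 20%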;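 on inhibition: signal is fraction of cell area covered by stained E-selectin grains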;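 on nuclei count: 100% = median nuclei count of all wells on the same plate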); settings: HUVEC TNFalpha-induced E-selectin immunofluorescence imaging, at 2 µM; inhibition: stronger effect = higher value; nuclei count: measured here: cell number, toxicity
[4] = molecular target: Voltage-gated potassium channel subunit beta-2 (Rattus norvegicus) (UniProt P62483); test: inhibitors of rat Kvbeta2 reductase activity – biochemical, NADPH fluorescence, primary screen (AID 622;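 active means fluorescence slope higher than the sample average by over 3 SD, cut at about -0.22 in these data, passing the limit was not always enough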;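 further: slope of raw intensity against log time taken from 70 to 1610 s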); settings: recombinant KvBeta, 4-cyanobenzaldehyde reduction, at 10 µM, stronger effect = higher value
[5] = molecular target: Voltage-gated potassium channel subunit beta-2 (Rattus norvegicus) (UniProt P62483); test: enhancers of rat Kvbeta2 NADPH turnover – biochemical, NADPH fluorescence, primary screen (AID 623;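 active means NADPH fluorescence slope more negative than the mean of all samples by about 3 SD, 99.7% confidence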;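 further: fluorescence intensity change per second fitted from 20 to 320 s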); settings: Recombinant KvBeta, NADPH fluorescence decrease slope, 10 min; at 10 µM; stronger effect = lower value
[6] = molecular target: Alpha-2C adrenergic receptor (Homo sapiens) (UniProt P18825); test: compounds altering alpha2C-coupled GIRK flux – cell-based, HEK293 alpha2C/GIRK1/2, thallium flux, primary screen (AID 624;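 active means fluorescence slope after compound addition differing from the mean of all screened samples at 99.7% confidence, in either direction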;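 further: slope of fluorescence ratio to pre-addition baseline per second over 15 to 24 s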); settings: thallium flux BTC fluorescence, at 10 µM, actives lie on both sides
[7] = blockers of RIG-like receptor reporter activation – cell-based, Sendai virus stimulus, luciferase, 10K MLSCN set, TLR/RLR signaling modifier project, primary screen (AID 602276;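 active means inhibition at or above 50% at 10 µM; inactive means inhibition below 50%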;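 further: firefly luciferase from ISG56 promoter only with Renilla not read in this screen; 0% = Sendai virus plus DMSO and 100% = medium plus DMSO without virus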); settings: HEK293 RL24 IRF3 luciferase reporter, at 10 µM, stronger effect = higher value
[8] = TLR3 IRF3 reporter activation blockers – cell-based, poly I:C stimulus, luciferase, 10K MLSCN set, primary screen (AID 602277;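 active means inhibition of the reporter signal at or above 50%; inactive means inhibition below 50%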); settings: HEK293-TLR3 RL24 IRF3 luciferase reporter, at 10 µM, stronger effect = higher value

Alpha-2C adrenergic receptor (Homo sapiens), sequence (P18825 whole entry, looked up): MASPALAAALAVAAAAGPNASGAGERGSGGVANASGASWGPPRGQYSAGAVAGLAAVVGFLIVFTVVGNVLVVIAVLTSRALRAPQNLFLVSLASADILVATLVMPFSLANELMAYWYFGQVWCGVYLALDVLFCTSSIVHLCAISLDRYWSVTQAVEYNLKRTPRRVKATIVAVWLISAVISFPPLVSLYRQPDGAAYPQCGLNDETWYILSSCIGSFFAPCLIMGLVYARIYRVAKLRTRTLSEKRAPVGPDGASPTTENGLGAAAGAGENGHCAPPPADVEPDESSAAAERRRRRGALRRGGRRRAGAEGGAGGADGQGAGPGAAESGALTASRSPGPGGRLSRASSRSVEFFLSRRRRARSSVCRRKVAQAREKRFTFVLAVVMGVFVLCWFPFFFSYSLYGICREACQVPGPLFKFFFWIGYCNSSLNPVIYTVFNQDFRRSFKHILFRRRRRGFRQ
Voltage-gated potassium channel subunit beta-2 (Rattus norvegicus), sequence (P62483 whole entry, looked up): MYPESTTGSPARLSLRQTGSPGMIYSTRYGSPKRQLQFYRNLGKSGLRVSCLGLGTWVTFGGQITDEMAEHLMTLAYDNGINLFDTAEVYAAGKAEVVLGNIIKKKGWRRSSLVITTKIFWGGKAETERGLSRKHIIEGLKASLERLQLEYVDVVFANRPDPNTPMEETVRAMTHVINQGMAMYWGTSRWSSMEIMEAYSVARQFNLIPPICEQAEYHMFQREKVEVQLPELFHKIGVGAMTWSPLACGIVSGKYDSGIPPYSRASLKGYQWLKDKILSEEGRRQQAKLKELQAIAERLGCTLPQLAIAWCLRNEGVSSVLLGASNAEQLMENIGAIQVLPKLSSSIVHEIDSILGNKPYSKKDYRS

SMILES | cell count [1] | inhibition [1] | inhibition of aggregation [2] | nuclei count [2] | inhibition [3] | nuclei count [3] | fluorescence slope [4] | NADPH fluorescence slope [5] | slope [6] | inhibition [7] | inhibition [8]
CCn1cc(C(=O)OCc2ccc(F)cc2)c(=O)c2ccc(C)nc21 | 360 | 0.4% (inactive) | -17.1% (inactive) | 102% | -16.9% (inactive) | 98% | -0.428 (inactive) | -2.4e-05 (inactive) | 0.00561 (inactive) | 11.6% (inactive) | -3.06% (inactive)
CCOC(=O)N1CCC(NC(=O)C2CCCN(C(=O)c3cc4sccc4n3C)C2)CC1 (stereo not drawn) | 762 | -5.8% (inactive) | -4.7% (inactive) | 127% | -71.5% (inactive) | 123% | -0.556 (inactive) | -4.1e-05 (inactive) | 0.00546 (inactive) | 2.87% (inactive) | 25.3% (inactive)
Cc1cc(N2CCN(C)CC2)nc(N2CCOCC2)n1 | 692 | -9.4% (inactive) | -6.8% (inactive) | 125% | -24.5% (inactive) | 109% | -0.425 (inactive) | -4.1e-05 (inactive) | 0.00311 (inactive) | -2.65% (inactive) | 25.9% (inactive)
C1=Nc2c(NCc3ccccc3)ncnc2Oc2ccccc21 | 305 | -0.2% (inactive) | 3.8% (inactive) | 98.1% | -17.3% (inactive) | 112% | -0.502 (inactive) | -2.6e-05 (inactive) | 0.00376 (inactive) | -11.5% (inactive) | 1.46% (inactive)
CCOC(=O)c1cccc(NC(=O)CSc2nnc(C3CCCCC3)n2C)c1 | 291 | -10.5% (inactive) | 7.3% (inactive) | 117% | 18% (inactive) | 113% | -0.586 (inactive) | -3.6e-05 (inactive) | 0.00599 (inactive) | 12.9% (inactive) | 17.5% (inactive)
CCn1c(SCC(=O)Nc2ccccc2F)nc2c(c1=O)SC(C)C2 (stereo not drawn) | 339 | -2.2% (inactive) | -3.7% (inactive) | 104% | -2% (inactive) | 117% | -0.554 (inactive) | -3.3e-06 (inactive) | 0.00612 (inactive) | 3.68% (inactive) | 8.8% (inactive)
COc1ccc(C)cc1S(=O)(=O)N(C)CC(=O)Nc1ccc2c(c1)OCO2 | 505 | -15.7% (inactive) | 8.7% (inactive) | 94.7% | 26.3% (inactive) | 84.9% | -0.616 (inactive) | -5e-05 (inactive) | 0.00341 (inactive) | 12.3% (inactive) | 12.3% (inactive)
CCOc1ccccc1-n1nnnc1SCC(=O)Nc1cc2oc3ccccc3c2cc1OC | 374 | -2.9% (inactive) | 4.8% (inactive) | 99.1% | -108% (inactive) | 118% | -0.568 (inactive) | 2.4e-05 (inactive) | 0.00931 (inactive) | -7.46% (inactive) | 15.7% (inactive)
O=C(CCCn1c(=S)[nH]c2cc3c(cc2c1=O)OCO3)N1CCN(c2ccccc2F)CC1 | 402 | -9.1% (inactive) | -7.6% (inactive) | 99.5% | 0.1% (inactive) | 112% | -0.501 (inactive) | -4.7e-05 (inactive) | 0.00637 (inactive) | 8.7% (inactive) | -6.98% (inactive)
O=C(CN1C(=O)c2ccccc2S1(=O)=O)Nc1ccc(S(=O)(=O)N2CCCCCC2)cc1 | 727 | -2.6% (inactive) | -11.1% (inactive) | 99.9% | -91.2% (inactive) | 107% | -0.489 (inactive) | -5.4e-05 (inactive) | 0.00568 (inactive) | 4.06% (inactive) | 19.5% (inactive)
Cc1ccc2nc(NC(=O)Cn3cc4c(n3)CCCCC4)sc2c1 | 899 | 0.5% (inactive) | 4% (inactive) | 100% | -44.1% (inactive) | 123% | -0.581 (inactive) | -1.2e-05 (inactive) | 0.00613 (inactive) | -7.98% (inactive) | -11.8% (inactive)
O=C(Nc1ccccc1C(=O)N1CCOCC1)c1cccc(S(=O)(=O)N2CCCC2)c1 | 440 | -5.3% (inactive) | 0.3% (inactive) | 92.3% | -138% (inactive) | 118% | -0.455 (inactive) | 4.9e-06 (inactive) | 0.00695 (inactive) | 2.51% (inactive) | 22.9% (inactive)
Cc1cc(NC(=O)CCCC(=O)Nc2ccc(F)cc2)no1 | 423 | -10.5% (inactive) | 13.2% (inactive) | 72.2% | -43% (inactive) | 107% | -0.477 (inactive) | 9.1e-07 (inactive) | 0.0057 (inactive) | 5.46% (inactive) | 34.4% (inactive)
COC(=O)c1ccc(Oc2nc(NC(C)C)nc(N(C)C)n2)cc1 | 632 | 28.3% (inactive) | -21.7% (inactive) | 94.4% | -112% (inactive) | 106% | -0.468 (inactive) | 2.5e-05 (inactive) | 0.00595 (inactive) | -2.9% (inactive) | 15.7% (inactive)
COc1cc(C2C(C#N)=C(N)OC3=C2C(=O)CC(C)(C)C3)ccc1OC(=O)N1CCOCC1 (stereo not drawn) | 482 | -36.6% (inactive) | 13.8% (inactive) | 86.6% | -75% (inactive) | 112% | -0.511 (inactive) | 1.1e-05 (inactive) | 0.00692 (inactive) | -15.1% (inactive) | 11.1% (inactive)
COCCn1nnnc1C(c1ccc(OC)cc1)N1CCN(c2ccccc2F)CC1 (stereo not drawn) | 476 | -1.9% (inactive) | -4.8% (inactive) | 131% | -30.1% (inactive) | 104% | -0.585 (inactive) | -9.6e-06 (inactive) | 0.00546 (inactive) | 14.5% (inactive) | 22.9% (inactive)
COc1cccc(NC(=O)N2CCC(N3CCCCC3)CC2)c1 | 369 | 5.2% (inactive) | 7.2% (inactive) | 105% | -124% (inactive) | 119% | -0.582 (inactive) | 2.5e-05 (inactive) | 0.00728 (inactive) | 15.9% (inactive) | 26.1% (inactive)
CC1=C(C(N)=O)C(c2ccccn2)n2nc(-c3ccccc3Cl)nc2N1 (stereo not drawn) | 588 | -5.4% (inactive) | -14.7% (inactive) | 104% | -11.6% (inactive) | 111% | -0.553 (inactive) | -3.1e-05 (inactive) | 0.0061 (inactive) | -2.04% (inactive) | 17.2% (inactive)
CCOC(=O)CSC1=C(C#N)C(c2ccc(Cl)cc2)C(C(=O)OC)C(=O)N1 (stereo not drawn) | 495 | 4.4% (inactive) | -24.6% (inactive) | 40.5% | -80% (inactive) | 95.7% | -0.394 (inactive) | -5.6e-05 (inactive) | 0.00371 (inactive) | 7.95% (inactive) | 25.3% (inactive)
O=C(Nc1ccc(F)cc1)N(Cc1ccco1)Cc1cc2cc3c(cc2[nH]c1=O)OCO3 | 473 | 4.5% (inactive) | 6.1% (inactive) | 96.6% | 15.9% (inactive) | 102% | -0.418 (inactive) | -2e-05 (inactive) | 0.0056 (inactive) | -8.59% (inactive) | -15.6% (inactive)
O=C(Cn1nnc(-c2ccc(S(=O)(=O)N3CCCC3)cc2)n1)NCC1CCCO1 (stereo not drawn) | 374 | -6.9% (inactive) | 7.6% (inactive) | 95% | -7.7% (inactive) | 112% | -0.481 (inactive) | 3.3e-05 (inactive) | 0.00625 (inactive) | -11.8% (inactive) | 15.1% (inactive)
COc1ccc(C2=CC(=O)OC3(CCCCC3)O2)cc1 | 390 | -5.3% (inactive) | -4.6% (inactive) | 99.3% | -152% (inactive) | 115% | -0.475 (inactive) | -8.9e-05 (inactive) | 0.0046 (inactive) | 13% (inactive) | 22.7% (inactive)
CCOC(=O)C1CCN(c2c(NC3CCCCCCC3)c(=O)c2=O)CC1 | 897 | 2.8% (inactive) | -6.4% (inactive) | 103% | -53.1% (inactive) | 118% | -0.575 (inactive) | -4.2e-05 (inactive) | 0.00631 (inactive) | 9.6% (inactive) | 32.7% (inactive)
Cc1nnc(Nc2ccccn2)c2ccccc12 | 657 | 7.2% (inactive) | 8.1% (inactive) | 104% | -61.4% (inactive) | 109% | -0.465 (inactive) | -4.2e-05 (inactive) | 0.00477 (inactive) | 8.64% (inactive) | 13.2% (inactive)
O=C(Nc1ccc(F)cc1)NC1CCN(Cc2nnnn2Cc2ccco2)CC1 | 849 | 0% (inactive) | -19.5% (inactive) | 94.3% | -2.9% (inactive) | 113% | -0.501 (inactive) | -4.4e-05 (inactive) | 0.00571 (inactive) | -9.98% (inactive) | 0.354% (inactive)
CN1CCN(S(=O)(=O)c2ccc(NC(=O)Nc3cccc(Cl)c3)cc2)CC1 | 468 | 0.3% (inactive) | -4.4% (inactive) | 91.8% | 36.5% (inactive) | 114% | -0.614 (inactive) | -3e-05 (inactive) | 0.00476 (inactive) | -1.37% (inactive) | -11.1% (inactive)
CN1CCN(S(=O)(=O)c2ccc(NC(=O)c3ccc(F)cc3)cc2)CC1 | 624 | 0% (inactive) | -2.2% (inactive) | 105% | -22.1% (inactive) | 85% | -0.424 (inactive) | -2.3e-05 (inactive) | 0.00505 (inactive) | 0.12% (inactive) | -12.3% (inactive)
Cc1cc(C)n2nc(SCC(=O)N(C)c3ccccc3)nc2n1 | 370 | -5.3% (inactive) | -25.2% (inactive) | 115% | -24.2% (inactive) | 103% | -0.462 (inactive) | -4.2e-05 (inactive) | 0.0068 (inactive) | 5.25% (inactive) | 24.1% (inactive)
